Measured values taken from PubChem BioAssay (NCATS).
Where “and” joins values, the source holds several entries; their conditions need not be identical. Identical values can stand only once. Inconclusive results are not listed. Calls follow the shape of the dose curve; as a rule, active = well fitted curve in either direction with a large enough effect (not every such curve was filed as active); inconclusive = small, poorly fitted or top-dose-only effect, or another doubt; inactive = flat fitted curve, though single readings scatter.

experiment: AP1 Signaling Pathway (AID 357); settings: ME-180 AP-1-bla reporter, EGF-induced, beta-lactamase ratio, 5 h; at 17.2 µM (top of the series)
Procedure, shortened: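 Read-out was the 460nm/530nm emission ratio (excitation 405nm) after CCF4 loading for 2.5 hours at room temperature. Cells carried an AP-1-driven beta-lactamase reporter, were stimulated with EC50 EGF plus compound for 5 hours, and AC50 values came from titrations.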
% is scaled to controls: 0 for no effect and ±100 for the full control effect.

Activity change, negative = inhibition, inactive:
CC[N+](C)(CC)CCC[n+]1c(-c2ccccc2)c2cc(N)ccc2c2ccc(N)cc21 5.27%
CO[C@@]12C[C@@H](COC(=O)c3cncc(Br)c3)CN(C)[C@H]1Cc1cn(C)c3cccc2c13 -12%
COC(=O)[C@@H]1[C@@H]2C[C@H]3c4[nH]c5ccccc5c4CCN3C[C@@H]2CC[C@@H]1O 0.544% and 5.73% and 0.793%
CC1=C(\C=C/C(C)=C/C=C\C(C)=C\C(=O)O)C(C)(C)CCC1 -3.06% and -11.4%
CCN(Cc1ccncc1)C(=O)[C@@H](CO)c1ccccc1 5.81%
C[C@@H](CCc1ccc(O)cc1)NCCc1ccc(O)c(O)c1 1.11%

same assay, conditions: ME-180 (cervical carcinoma) AP-1-bla reporter, EGF-induced, beta-lactamase ratio, 5 h; at 38 µM (top of the series)

Activity change, negative = inhibition, inactive:
CC(N)=NCCC[C@H](N)C(=O)O -5.19%
N[C@@H]1CCN(O)C1=O 18.2%
NC[C@](O)(CS(=O)(=O)O)c1ccc(Cl)cc1 6.15%
COc1ccccc1NC(=O)Nc1nc(-c2cccnc2)nc2ccccc12 12.1%
CC1=C(\C=C/C(C)=C/C=C\C(C)=C\C(=O)O)C(C)(C)CCC1 -26.4% and 3.96%
N[C@]1(C(=O)O)CCc2cc(C(=O)O)ccc21 2.45%
O=C(O)[C@H]1CCCNC1 5.2%
O=C(O)[C@H]1CN(CCCP(=O)(O)O)CCN1 1.7%
C[C@@](N)(C(=O)O)c1ccc(C(=O)O)cc1 2.6%
CNCC[C@H](Oc1ccccc1OC)c1ccccc1 26.3%
C[C@H](N=C(NC#N)Nc1ccncc1)C(C)(C)C -27.9%
CC(N)=NCCCC[C@H](N)C(=O)O -1.14%
C[C@@H](CCc1ccc(O)cc1)NCCc1ccc(O)c(O)c1 -3.98%
CC(C)[C@@H]1[C@H]2CC[C@H](C2)[C@H]1N 17.6%
C[C@@H]1C[C@@H]2[C@H]3CCC4=CC(=O)C=C[C@]4(C)[C@]3(F)[C@@H](O)C[C@@]2(C)[C@@]1(O)C(=O)CO -8.71%
N[C@H](CCC(=O)N[C@H](CSN=O)C(=O)NCC(=O)O)C(=O)O -9.57%
CC(C)(C)NC[C@H](O)COc1cccc2[nH]c(=O)[nH]c12 -7.21%
S=C(S)O[C@@H]1C[C@@H]2C[C@H]1[C@@H]1CCC[C@H]21 6.71%
